This is a sample that favours compounds with a hit; in the whole collection about 2.8% have one here.
HSP90 refold inh = blocks HSP90-mediated luciferase refolding in reticulocyte lysate | Rabbit reticulocyte lysate, luciferase refolding luminescence, 3 h | inhibition, % at 5.6 µM | 290,000 tested, 0.91% active | AID 1789;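 active means inhibition above the screen-wide mean plus 3 SD, computed separately per campaign, cut at about 16% in these data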;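 further: 0% = DMSO wells and 100% = 60 µM geldanamycin wells; inhibitors lower the luminescence because luciferase stays unfolded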
SENP8 block-1 = inhibitors of human SENP8 protease; purified SENP8, Z-RLRGG-aminoluciferin cleavage, luminescence; inhibition, % at 10 µM; 330,000 tested, 1.2% active; AID 2540; in the data active means inhibition above about 50%
Target sequence (Q96LD8 whole entry, looked up): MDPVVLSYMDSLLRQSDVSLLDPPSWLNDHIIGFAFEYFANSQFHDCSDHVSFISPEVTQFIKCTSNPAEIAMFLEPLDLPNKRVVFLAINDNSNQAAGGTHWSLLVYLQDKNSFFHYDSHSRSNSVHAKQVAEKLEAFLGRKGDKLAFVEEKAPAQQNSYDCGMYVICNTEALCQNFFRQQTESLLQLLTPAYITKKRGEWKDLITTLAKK
SENP8 block-2 = SENP8 (human) protease inhibition | Q96LD8 | recombinant SENP8, Nedd8 substrate fluorescence | inhibition, % at 20 µM | 360,000 tested, 0.64% active; in the data active means inhibition mostly above about 40%, no sharp cut-off; inactive means mostly below about 27%
SENP6 block = inhibitors of human SENP6 protease. Recombinant SENP6 catalytic domain, aminoluciferin luminescence. inhibition, % at 10 µM. 330,000 tested, 1.8% active. AID 2599;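 active means inhibition above about 50% at the single tested dose, limit read from the data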;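 further: plate controls were DMSO wells with enzyme for no effect and DMSO wells lacking enzyme for full effect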
Target sequence (Q9GZR1 628-1112 limits assumed): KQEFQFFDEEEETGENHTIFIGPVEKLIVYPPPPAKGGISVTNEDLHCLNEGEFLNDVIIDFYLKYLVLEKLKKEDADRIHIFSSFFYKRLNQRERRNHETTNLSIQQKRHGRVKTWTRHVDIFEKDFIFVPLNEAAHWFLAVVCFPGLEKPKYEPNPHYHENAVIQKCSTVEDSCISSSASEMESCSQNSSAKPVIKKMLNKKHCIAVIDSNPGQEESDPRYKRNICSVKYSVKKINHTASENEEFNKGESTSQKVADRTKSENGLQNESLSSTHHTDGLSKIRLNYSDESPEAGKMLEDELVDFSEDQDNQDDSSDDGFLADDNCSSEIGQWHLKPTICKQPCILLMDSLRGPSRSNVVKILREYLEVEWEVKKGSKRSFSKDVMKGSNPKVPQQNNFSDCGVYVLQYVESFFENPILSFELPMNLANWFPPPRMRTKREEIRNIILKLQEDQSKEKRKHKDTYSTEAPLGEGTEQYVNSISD
Platelet DG rel = modulates dense granule release in human platelets; 300,000 tested, 0.22% active; human platelet-rich plasma, SFLLRN dense granule ATP release, luminescence; inhibition, %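 (compounds screened at 7.5 µM in platelet-rich plasma)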;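 active means mean replicate score, as percent of positive control, at or above 50; inconclusive means mean below 50 but at least one replicate at or above 50; inactive means mean and every replicate below 50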
SENP7 inh = SENP7 protease inhibition; Q9BQF6; recombinant SENP7, Z-RLRGG-aminoluciferin luminescence, 40 min; inhibition, % at 5 µM; 330,000 tested, 1.5% active; AID 434973;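 active means inhibition above about 50% at the single test dose, limit read from the data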;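 further: plate controls were DMSO with enzyme for no effect and no enzyme buffer wells for full effect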
SENP8 confirm = human SENP8 inhibition, confirmed. shares compounds with SENP7 inh. Recombinant SENP8, Z-RLRGG-aminoluciferin luminescence, 60 min. inhibition, % at 12.5 µM. 6,200 tested, 40% active. AID 488912;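 active means mean inhibition across replicates above about 50%, limit read from the data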
SENP6 conf = confirmation of human SENP6 protease inhibitors | inhibition, % at 12.5 µM | shares compounds with SENP7 inh | recombinant SENP6, Z-RLRGG-aminoluciferin luminescence | 6,200 tested, 58% active
SENP7 conf = human SENP7 inhibition, confirmed; recombinant SENP7, Z-RLRGG-aminoluciferin luminescence, 40 min; 6,200 tested, 69% active; inhibition, % at 12.5 µM; shares compounds with SENP7 inh
Casp3 select = caspase-3 inhibition (SENP selectivity assay) | shares compounds with SENP7 inh | purified caspase-3, Z-DEVD-aminoluciferin luminescence, 60 min | inhibition, % at 12.5 µM | 6,200 tested, 60% active;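 active means mean inhibition above about 50%, limit read from the data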;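 further: plate controls were enzyme with DMSO for no effect and wells without caspase-3 for full effect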
SENP luc ctr = luminescence interference (SENP counter-screen). shares compounds with SENP7 inh. Pre-incubated SENP8/Z-RLRGG-aminoluciferin, luciferase luminescence interference. inhibition, % at 12.5 µM. 6,200 tested, 39% active. AID 488919;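 active means mean inhibition above about 50% when retested at one dose, limit read from the data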;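 further: plate controls were DMSO wells with completed reaction for no effect and substrate without enzyme for full effect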
Starred values were filed as active, the others as inactive; ? = inconclusive; . = no result given.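 How the source made its calls, unless noted: active means mean inhibition above about 50% in the one-dose retest (limit read from the data); inactive means the rest.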

SMILES	HSP90 refold inh	SENP8 block-1	SENP8 block-2	SENP6 block	Platelet DG rel	SENP7 inh	SENP8 confirm	SENP6 conf	SENP7 conf	Casp3 select	SENP luc ctr
N#Cc1ccc(-c2nc3ccc(Cl)cn3c2Cc2ccccc2C(F)(F)F)cc1	.	.	-369.4	.	.	.	.	.	.	.	.
Cc1ccc(C2(C)NC(=O)N(CC(=O)NC(=O)NC(C)(C)C)C2=O)cc1 (stereo not given)	7.4	5.2	5.8	-5.0	0.9	-10.6	.	.	.	.	.
COc1ccccc1/C=C/c1ccc2cccc(O)c2n1	4.2	50.7*	-113.1	80.7*	0.7	29.1	5.6	72.2*	91.6*	56.6*	37.3
Cc1ccc(/C=N/Nc2nnc(Cl)c3ccccc23)cc1	-3.1	85.8*	-9.9	92.8*	4.7	95.2*	43.9	49.2	42.3	37.0	17.4
C1=CC2=NC34CCCCC3CC3=C(CCCC3)N4C2=CC1=NC1CCCCC1 (stereo not given)	.	13.4	25.4	51.2*	3.3	2.5	-25.0	-17.3	-10.8	-11.1	-7.2
N#C/C(=C(/O)c1ccc(-c2cccc([N+](=O)[O-])c2)o1)c1nc2ccccc2s1	-4.6	93.4*	-23.4	97.1*	3.9	24.6	12.6	25.7	18.3	4.2	8.8
Cc1ccc(C(=O)COC(=O)c2cccs2)cc1	-3.6	86.5*	10.7	93.8*	15.3	93.6*	92.9*	92.3*	99.1*	91.6*	88.5*
COc1cccc(/C=C/C(=O)Nc2ccc3c(c2)OCCO3)c1OC	21.3*	61.9*	5.6	33.2	-1.3	76.0*	78.8*	77.2*	91.2*	71.1*	78.9*
N#C/C(=C(/O)COc1ccccc1)c1nc2ccccc2s1	-1.4	28.6	4.7	0.9	-8.6	-1.0	.	.	.	.	.
O=C(CNc1cccc2ccccc12)N/N=C/c1ccc(C(=O)O)cc1	-3.3	57.8*	-199.3	70.8*	-3.0	30.0	-7.8	-3.4	-4.9	4.0	3.1
O=C1N/C(=C\c2ccc(O)cc2)C(=O)c2ccccc21	9.1	93.8*	25.0	96.0*	79.9*	85.0*	93.2*	97.0*	97.0*	84.4*	39.6
NC(=O)COc1ccc(/C=N\NC(=O)CC(=O)NCCc2ccccc2)cc1	-3.2	3.2	12.7	-22.4	0.8	3.3	.	.	.	.	.
Cc1ccc2oc(-c3ccc(NC(=O)c4cccnc4)cc3)nc2c1	-5.0	-24.6	-57.3	-13.6	1.0	-2.2	.	.	.	.	.
Cc1cccc(-c2noc(-c3ccc(Cl)cc3[N+](=O)[O-])n2)c1	1.7	7.4	19.2	39.3	14.8	38.9	.	.	.	.	.
O=C(Nc1ccc(OC(=O)c2ccco2)cc1)c1ccco1	0.1	29.0	13.9	82.8*	-4.3	85.8*	66.9*	61.7*	90.3*	53.1*	79.5*
Cc1nc(-c2coc3cc(OCC(=O)O)ccc3c2=O)cs1	7.7	30.9	-22.4	64.6*	15.4	2.3	56.7*	53.9*	86.2*	88.0*	63.3*
CCc1ccc(-c2cn3nc(-c4ccccc4)cnc3n2)cc1	-0.7	-5.4	-404.8	-10.5	13.2	-7.3	.	.	.	.	.
Cn1c(NCc2cccnc2)nc2cc(-c3cccc(C(=O)NCCO)c3)sc2c1=O	.	.	-154.1	.	.	.	.	.	.	.	.
C[C@@H]1CN([C@H](C)CO)C(=O)CCCn2cc(nn2)CO[C@H]1CN(C)C(=O)c1ccncc1	.	.	28.1	.	.	.	.	.	.	.	.
O=C1/C(=C/c2ccc(O)cc2)COc2ccccc21	-6.6	83.1*	-10.4	94.8*	38.1	93.4*	93.9*	89.7*	94.0*	65.7*	88.7*
Cc1ccc(NC(=O)CNC(=O)Cc2cccc3ccccc23)c(O)c1	.	4.5	5.2	2.4	4.2	-7.7	.	.	.	.	.
O=C(Nc1nc2ccc(F)cc2s1)c1ccccn1	56.5*	95.1*	.	95.1*	28.5	99.5*	92.4*	98.3*	101.8*	96.4*	48.5
COc1ccc(CCNC(=O)C(=O)c2cn(CC(=O)N3CCCC3)c3ccccc23)cc1	.	.	4.6	.	.	.	.	.	.	.	.
O=C(Nc1ccc(CSc2ccccc2)cc1)c1ccco1	1.4	69.0*	0.0	84.1*	22.3	89.4*	7.2	62.7*	95.2*	71.6*	38.4
CNC(=O)c1c(NC(=O)CCS(=O)(=O)c2ccc(C)cc2)sc2c1CCN(C(=O)OC)C2	.	2.1	-41.7	5.1	-11.6	-4.6	.	.	.	.	.
SMILES	HSP90 refold inh	SENP8 block-1	SENP8 block-2	SENP6 block	Platelet DG rel	SENP7 inh	SENP8 confirm	SENP6 conf	SENP7 conf	Casp3 select	SENP luc ctr
CN=c1scc(C)n1/N=C/c1ccc(O)cc1	4.6	-0.2	-29.9	26.2	.	11.1	.	.	.	.	.
Cn1c(N=Nc2ccccc2)nc2ccccc21	41.7*	97.4*	65.7*	-4.4	71.6*	100.7*	-15.5	99.1*	103.0*	93.6*	97.2*
Cc1cccc(NC(=O)c2ccc(C(=O)c3ccccc3)cc2)n1	.	12.9	20.7	39.9	-3.2	41.0	.	.	.	.	.
COC(=O)c1ccc(CNC(=O)CC[C@H]2O[C@@H](n3cc(C)c(=O)[nH]c3=O)C[C@@H]2O)cc1	.	.	24.2	.	.	.	.	.	.	.	.
CSc1ccccc1NC(=O)Nc1cccc(Cl)c1Cl	6.9	-1.4	4.7	5.9	2.9	0.6	.	.	.	.	.
COc1ccc(OC)c(NC(=O)C(=O)N/N=C/c2ccccc2[N+](=O)[O-])c1	1.5	-3.9	16.2	-6.7	1.9	92.4*	7.4	7.8	7.0	3.8	3.1
Cc1cc(NC(=O)c2ccco2)ccc1NC(=O)c1ccco1	-2.3	7.0	0.5	25.7	15.7	23.2	.	.	.	.	.
COc1ccccc1-c1nc(-c2ccc(Br)cc2)no1	1.8	70.0*	-7.3	71.4*	-6.1	-0.4	0.1	11.4	22.3	10.0	7.4
OC(CON=C1c2ccccc2-c2ccccc21)CN1CCNCC1 (stereo not given)	-2.8	-9.6	8.2	9.6	-2.4	11.0	.	.	.	.	.
C/C(=N/NC(=O)c1cc2ccccc2cc1O)C1C(=O)c2ccccc2C1=O	-1.9	95.9*	26.7	94.4*	-2.4	63.1*	94.7*	98.9*	97.2*	80.9*	46.5
CC(NC(=O)CNC(=O)c1cccc(Cl)c1)c1ccccc1 (stereo not given)	2.8	-1.8	16.1	5.5	0.3	-9.3	.	.	.	.	.
COc1cccc(N(C(=O)CNC(=O)c2ccco2)C(C(=O)NC2CCCC2)c2ccco2)c1 (stereo not given)	-2.0	-6.5	9.0	-5.8	-7.7	-8.8	.	.	.	.	.
O=C(N/N=C/c1ccc(Sc2ccccn2)o1)c1cc2ccccc2cc1O	-0.4	92.6*	-61.1	93.8*	6.3	63.9*	90.4*	97.4*	101.1*	92.0*	76.1*
O=C(/C=C/c1ccco1)Nc1sc2c(c1C(=O)O)CCC2	-0.6	83.8*	9.2	92.4*	1.0	43.7	90.9*	90.5*	99.4*	93.7*	91.7*

Source: PubChem BioAssay (several laboratories)
